Source: PubChem
PolyA inh = polyadenylation inhibitors in yeast reporter cells, primary screen, luminescence, S. cerevisiae; S. cerevisiae SKY197-pL101 polyadenylation reporter, beta-gal luminescence; efflux-impaired pdr1/pdr3 knockout yeast; score 100 = 6 SD above DMSO; activity score, % at 12 µM; 300,000 compounds, 0.02% hits;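 active means lowest replicate activity score at least 50, where 100 means six control SD above control mean; inconclusive means lowest score under 50 but half or more replicates reach 50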;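 further: yeast exposed to compound for 9 h at 30 °C; higher score means more reporter readthrough which indicates perturbed polyadenylation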
Platelet DG rel = inhibitors of platelet dense granule secretion, primary screen, cell-based, MLPCN, human platelets; human platelet-rich plasma, SFLLRN dense granule ATP release, luminescence; inhibition, %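 (compounds screened at 7.5 µM in platelet-rich plasma)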; 300,000 compounds, 0.22% hits; AID 1663, 2009;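 active means mean replicate score, as percent of positive control, at or above 50; inconclusive means mean below 50 but at least one replicate at or above 50; inactive means mean and every replicate below 50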
SKKanGAS inh = S. pyogenes SKKanGAS growth inhibitors in kanamycin, primary screen, streptokinase expression inhibitor project, SKKanGAS strain, BacTiter-Glo luminescence | 6 h | 300,000 compounds, 1.3% hits | inhibition, % at 7.5 µM | AID 1662, 2009;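 active means mean replicate score, as percent of positive control median, at least 50; inconclusive means mean below 50 but one replicate at or above 50; inactive means mean and every replicate below 50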;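 further: strain carries kanamycin resistance gene driven by streptokinase promoter and grows in 40 µg/ml kanamycin; loss of luminescence reflects streptokinase promoter inhibition or plain growth inhibition; 0% = median of DMSO wells and 100% = positive control at its reference dose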
Calb FLC = C. albicans growth inhibition with fluconazole, primary screen, CaCi-2 strain, Alamar Blue fluorescence; C. albicans CaCi-2 (fluconazole-resistant clinical isolate) + fluconazole, 48 h; growth inhibition, % (no concentration beside the values); 300,000 compounds, 0.57% hits;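 active means growth inhibition above about 58% in most replicates, limit read from the data, passing the limit was not always enough; inconclusive means exactly half the replicates above a set limit; inactive means most replicates below a set limit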;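 further: all wells also contain fluconazole at 8 µg/ml as a sub-toxic cotreatment; 0% = median of DMSO wells and 100% = median of geldanamycin control wells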
CR mimetic SO = reduction of superoxide in aged yeast, primary screen, HTS. AID 2690, 2010. superoxide response (% of plate mean), % at 10 µM. 330,000 compounds, 0.18% hits. S. cerevisiae aged cells, superoxide DHE fluorescence; active compounds read low;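 active means superoxide response under a set limit, about three screen SD below normal, cut at about 65% in these data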;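 further: yeast aged for seven days with compound at 30 °C before DHE staining; 100% = average MFI of all compound-treated wells on the plate with controls excluded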
Numbers without * were called inactive; ? = inconclusive; . = not tested or not shown. Most compounds without a hit are left out; they make up all but 2% or so of the library.

SMILES	PolyA inh	Platelet DG rel	SKKanGAS inh	Calb FLC	CR mimetic SO
CCN=C1S/C(=C\c2ccc(-c3cccc(C(=O)O)c3)o2)C(=O)N1CC	-24	5	56*	3	135
COc1ccc(N=CC2=C(O)c3ccccc3C2=O)c(OC)c1	-31	51*	20	24	115
COc1ccc(Br)c(C(=O)N2CCN(S(=O)(=O)c3cccs3)CC2)c1	2	4	1	-5	98
C[C@@H]1CCC[C@]2(O[C@H](CCO)C[C@@H](O)[C@@H]2O)O1	3	1	-1	-11	100
Cc1cc(=O)[nH]c(SCC(=O)Nc2ccc(Br)cc2)c1C#N	12	3	55*	38	101
Clc1ccc(OCCN2CCN(c3ncnc4sccc34)CC2)cc1	.	0	.	100*	95
Cc1cccc(-n2c(SCc3cc(=O)n4ccsc4n3)nc3ccccc32)c1	-3	5	-5	114*	85
O=C1NN(c2ccccc2)C(=O)/C1=C/c1ccc(-c2ccc(Cl)c(C(=O)O)c2)o1	0	-5	-10	-34	.
CCC(O)(CC)C(=O)N/N=C/c1cc(Br)cc(Br)c1O	0	-3	89*	6	91
Cc1ccc2nsnc2c1NC(=O)COc1ccccc1F	6	-1	-12	114*	92
CC1CCN(S(=O)(=O)c2ccc(C(=O)N3CCOCC3)cc2)CC1	-5	-4	24	-7	106
COc1cc(/C=C2\SC(=S)N(Nc3ccccc3)C2=O)ccc1O	-33	8	27	0	106
CCc1nc(Nc2ccncc2)c2oc3ccccc3c2n1	-1	1	0	85*	84
Cc1sc(NC(=O)C2CSC3(C)CCC(=O)N23)nc1-c1ccccc1 (stereo unspecified)	-8	-11	-3	3	133
O=C(COc1ccc2c3c(c(=O)oc2c1)CCC3)NCCCN1CCCC1=O	-7	3	-17	12	95
CCc1ccc2c(c1)C1(NN=C(c3cccc4ccccc34)S1)C(=O)N2 (stereo unspecified)	1	5	79*	-1	114
Cc1cccc(CN2CCN(Cc3cccc(-n4cccn4)c3)CC2CCO)n1 (stereo unspecified)	-6	2	2	-10	84
Cc1cc(N2C(=O)C(O)=C(C(=O)c3cc4ccccc4o3)C2c2cccc(Cl)c2)no1 (stereo unspecified)	-27	-5	83*	?	148
O=C(Nc1nnc(-c2ccccn2)o1)c1cccc(Cl)c1	-3	2	83*	-3	109
CCOc1cc(/C=N/n2c(COc3ccccc3)n[nH]c2=S)ccc1O	-15	0	1	3	113
Cc1nn(Cc2c(F)c(F)c(F)c(F)c2F)c(C)c1NC(=O)c1ccc(COc2ccc(Cl)cc2Cl)o1	-4	-2	29	-10	94
Cc1ccc(-n2sc3ccccc3c2=O)cc1S(=O)(=O)N1CCCCC1	-9	1	90*	-7	109
Clc1ccc(-c2csc(N3CCOCC3)n2)cc1	-6	-1	-14	16	.
CN1CCN(C(=S)c2cn(Cc3ccc(F)cc3)c3ccccc23)CC1	-22	-7	-4	121*	98
CC(OC(=O)Cn1[nH]c(=O)c2ccccc2c1=O)C(=O)Nc1ccc(Cl)cn1 (stereo unspecified)	.	.	.	.	100
SMILES	PolyA inh	Platelet DG rel	SKKanGAS inh	Calb FLC	CR mimetic SO
CN(C(=O)COC(=O)/C=C/c1cn(-c2ccccc2)nc1-c1ccc2c(c1)OCCO2)C1CCS(=O)(=O)C1 (stereo unspecified)	-5	-4	7	22	100
COc1ccc([C@H]2Oc3cc(O)cc(O)c3C(=O)C2[C@@H]2C(=O)c3c(O)cc(O)cc3O[C@@H]2c2ccc(OC)cc2)cc1 (stereo partly specified)	7	3	100*	27	101
CN(CC(=O)Nc1cccc(F)c1)C(=O)c1cc(S(=O)(=O)N2CCN(c3ccccc3)CC2)ccc1Cl	.	.	.	.	106
Cc1ccc2nc(Nc3nc(CSc4nc5ccccc5s4)cc(=O)[nH]3)nc(C)c2c1	-11	5	18	64	85
COc1cc(C(=O)NC(=S)Nc2nc(-c3ccc(F)cc3)cs2)cc(OC)c1OC	-23	-24	-6	5	98
O=C(O)c1ccc(/C=C/c2ccc3cccc(O)c3n2)cc1	-43	40	3	64	.
CC12CCC(C(=O)Nc3nc4ccccc4s3)(OC1=O)C2(C)C (stereo unspecified)	-9	0	-5	0	102
COc1ccccc1Nc1nc(N)nc(CN2CCN(c3ccccc3F)CC2)n1	-14	2	62*	9	109
Cc1cccc(NCc2ccc(N(C)C)cc2)n1	10	3	-8	-10	89
CCOc1ccc(Nc2nc(N)c3ccccc3n2)cc1	14	90*	60*	-3	99
COc1ccc(C(=O)NNC(=S)NC(=O)c2ccc(F)cc2)cc1Br	24	8	103*	5	193
C/C=N\NC(=O)COc1cc(C)ccc1C	0	8	-1	-5	97
Cc1ccc(-c2cc(-c3ccccc3Cl)[nH]n2)c(O)c1	-7	-5	110*	0	104
CCN1CCN(Cc2ccc(NC(=O)c3ccc(C)c(NC(=O)c4ccno4)c3)cc2C(F)(F)F)CC1	1	3	-3	-9	100
CC(C)[C@@H](CO)NC(=O)c1ccc2c3n(nc2c1)-c1ccccc1CO3	1	75*	18	1	103
CN(C)S(=O)(=O)c1cccc(NC(=O)CSc2nnnn2-c2ccccc2)c1	13	50*	-9	-9	102
CCOP(=O)(OCC)c1nc(-c2cccc3ccccc23)oc1NCc1ccc(OC)cc1	-2	12	57*	-5	111
CCOc1ccc2nc(N3C(=O)/C(=C/c4ccccc4)NC3=S)sc2c1	-9	4	100*	92*	87
Oc1ccc2ccccc2c1-c1sc(Nc2ccccc2)n[n+]1-c1ccc(F)cc1	-19	-1	9	6	98
O=C(O)c1ccccc1-c1nc(-c2ccccc2)c(-c2ccccc2)[nH]1	5	-1	-1	16	90
CCOC(=O)Cc1cc(=O)n2[nH]cc(-c3cccc(Br)c3)c2n1	5	-5	71*	10	97
CCOc1ncccc1C(=O)N1CCN(C(=O)c2ccccc2)CC1	7	-2	-2	6	109
Brc1ccc(N=C(c2ccccc2)c2ccncc2)cc1	22	11	0	-2	100
Cc1cccc(NC(=O)CN(C)C(=O)C2CCCC2)c1C	.	.	.	.	129
S=C1Nc2ccccc2Sc2ccc(Cl)cc21	-18	8	69*	-11	98
CCCCC(=O)NC(c1ccccc1Cl)c1ccc2cccnc2c1O (stereo unspecified)	-5	-4	69*	5	142
Cc1cc(C)cc(NS(=O)(=O)c2ccc(NC(=S)NC(=O)c3cccs3)cc2)c1	-23	-1	77*	-4	100
